From PubChem
ALDH1A1 block – inhibitors of human aldehyde dehydrogenase 1A1; P00352; Purified ALDH1A1, NADH fluorescence, propionaldehyde substrate; Potency, µM (top dose mostly 75.3 µM), for inactives: at the top dose activity, negative = inhibition, most hits filed as inhibitors; 7.3% of 220,000 active; active = well fitted inhibition curve with a large enough effect, not every such curve was filed as active; inconclusive = small, poorly fitted or top-dose-only effect, or another doubt; inactive = no such curve, though single readings can be large or run the other way;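 note: potency is the fitted concentration of half-maximal effect; plate controls were no enzyme wells and a reference inhibitor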
Tau FP inhib – inhibitors of human tau fibril formation | K18 P301L tau heparin fibrillization, Alexa594 FP, 6 h | 0.39% of 280,000 active | Potency, µM (highest dose often 57.7 µM), without a hit: at the highest dose activity, negative = inhibition, usual class: inhibitors; note: potency is the fitted concentration of half-maximal effect; % is set by controls: 0 for no effect and ±100 for the full control effect; nearly all actives have a fitted effect of over 55% in size
Target sequence (P10636 561-689 P618L limits assumed): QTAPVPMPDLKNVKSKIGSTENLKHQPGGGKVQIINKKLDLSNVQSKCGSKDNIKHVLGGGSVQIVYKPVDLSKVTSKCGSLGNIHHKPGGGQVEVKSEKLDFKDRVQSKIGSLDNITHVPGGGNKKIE
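K18 P301L tau (15 uM unlabeled/0.24 uM Alexa 594-labeled, final) + compound + heparin 20 uM final; 100 mM NaOAc pH 7; 6 hr 37 C; ThT 30 uM final added, 1 hr RT; FP ex 555/em 632 nm.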
Tau fibril ThT – tau fibrillization inhibition (ThT binding) | P10636 | recombinant tau K18 P301L, heparin-induced fibrillization, ThT fluorescence | Potency, µM (doses to about 57.4 µM), for the others: top-dose activity, negative = inhibition, usual class: inhibitors | 2.1% of 270,000 active; note: potency is the fitted concentration of half-maximal effect; % is set by controls: 0 for no effect and ±100 for the full control effect; nearly all actives have a fitted effect of over 55% in size
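Fibril formation assay: tau K18 P301L at 15 uM with trace Alexa 594 label, heparin inducer 20 uM, pH 7 sodium acetate buffer, 37 C for 6 hr; endpoint ThT signal.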
NPSR antagonist – neuropeptide S receptor (human) antagonism, cAMP | Q6W5P4 | CHO-NPSR cells, cAMP TR-FRET, antagonist mode | Potency, µM (titrated, usually from 38.3 µM), without a hit: at the highest dose activity change, negative = inhibition, hits mostly inhibitors | 1% of 220,000 active; note: potency is the fitted concentration of half-maximal effect; % is set by controls: 0 for no effect and ±100 for the full control effect; nearly all actives have a fitted effect of over 50% in size
Target sequence (Q6W5P4 whole entry, looked up): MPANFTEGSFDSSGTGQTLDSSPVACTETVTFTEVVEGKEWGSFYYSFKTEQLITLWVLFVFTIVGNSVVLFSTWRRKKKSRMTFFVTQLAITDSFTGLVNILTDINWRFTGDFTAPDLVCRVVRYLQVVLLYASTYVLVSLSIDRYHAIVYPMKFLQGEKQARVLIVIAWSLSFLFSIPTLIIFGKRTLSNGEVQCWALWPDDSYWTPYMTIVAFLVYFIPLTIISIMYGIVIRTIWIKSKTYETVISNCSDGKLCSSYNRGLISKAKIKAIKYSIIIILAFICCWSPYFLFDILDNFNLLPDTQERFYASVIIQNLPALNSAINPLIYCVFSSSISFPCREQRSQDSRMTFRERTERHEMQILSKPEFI
Tau fluor counter – counter-screen for tau fibril formation inhibitors; tau K18 P301L Alexa594 fluorescence, heparin fibrillization; Potency, µM (highest dose often 57.7 µM), without a hit: top-dose activity change, negative = decrease; 0.93% of 280,000 active; note: potency is the fitted concentration of half-maximal effect; % is set by controls: 0 for no effect and ±100 for the full control effect; nearly all actives have a fitted effect of over 55% in size
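Human K18 P301L tau (15 uM unlabeled plus 0.24 uM Alexa 594-labeled, final) in 100 mM sodium acetate pH 7 was mixed with compound and 20 uM heparin and incubated 6 hr at 37 C.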
HPGD inh – blocks human HPGD enzyme activity; P15428; purified HPGD, NADH fluorescence kinetic, PGE2 substrate; Potency, µM, for the others: top-dose activity change, negative = inhibition, usual class: inhibitors; 4.3% of 150,000 active; AID 894; active = well fitted inhibition curve with a large enough effect, not every such curve was filed as active; inconclusive = small, poorly fitted or top-dose-only effect, or another doubt; inactive = no such curve, though single readings can be large or run the other way; note: potency is the fitted concentration of half-maximal effect; % is set by controls: 0 for no effect and ±100 for the full control effect
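20 nM HPGD preincubated 15 min at room temperature with compound in 50 mM Tris-HCl pH 8, 0.01% Tween 20. Started with 1 mM NAD+ and 30 uM prostaglandin E2; NADH fluorescence (360/450 nm) read 5 times over 30-s intervals, last minus first.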
Tau fibril TEM – Inhibits human tau fibrillization; recombinant tau K18 P301L fibrillization, TEM grading; stronger effect = higher value; AID 1719; shares compounds with Tau fibril ThT; 70% of 45 active; fibril grade (0 = clumped fibrils, 4 = only tiny pieces) (concentration not given with the values);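 active = compounds whose electron micrographs showed tau fibrils broken into shorter filaments or fragments, graded high on fibril breakup; inconclusive = micrographs gave an unclear fibril picture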
tau sediment – inhibitors of human tau fibrillization, sedimentation test; shares compounds with Tau fibril ThT; inhibition, % at 100 µM; recombinant tau K18 P301L (four-repeat tau fragment), sedimentation SDS-PAGE densitometry; 50% of 110 active; in the data active = inhibition above about 40%; inconclusive = no clear call, values can overlap the other calls; inactive = below about 18%
* = called active by the depositor; ? = inconclusive; . = not tested or not shown; [ ] = dose if it differs, or a comment. Rows were chosen to be rich in hits. Some 9.5% of all compounds tested hit in one or more screens of this group. Unless noted, calls come from the whole dose curve; as a rule, active = well fitted curve in the direction sought with a large enough effect; inconclusive = small, poorly fitted or top-dose-only effect, or another doubt; inactive = no such curve, though single readings can be large; an effect the other way counts as inactive or inconclusive.

SMILES	ALDH1A1 block	Tau FP inhib	Tau fibril ThT	NPSR antagonist	Tau fluor counter	HPGD inh	Tau fibril TEM	tau sediment
O=C(Nc1ccccc1)Nc1ccccc1	4%	-1%	1%	.	-22%	-10%	.	6
c1nc(N2CCNCC2)c2cc(-c3ccc4c(c3)OCO4)ccc2n1	-10%	-2%	-12%	.	-13%	-20%	.	.
Cn1ncc(Cl)c1C(=O)Nc1cccc(Cl)c1	7.9µM*	?	13µM*	11%[46.1 µM]	-28%	13µM*	3*	93*
Cc1cc(C)c(C)c(OCC(=O)NCC2CCCO2)c1 (centres undefined)	-2%	-9%	-7%	-7%[46.1 µM]	-2%	?	.	.
CC1CCN(S(=O)(=O)c2ccc3c(c2)CCC(=O)N3CC(=O)Nc2cccc(C#N)c2)CC1	.	-9%	2%	.	?	.	.	.
Cc1ccc(NC(=O)c2oc3ccc(S(=O)(=O)N4CCCCC4)cc3c2C)c(C)c1	.	1%	8%	.	4%	.	.	.
CCOC(=O)c1nn(-c2ccc(Cl)c(Cl)c2)c(=O)c2c(N)scc12	.	.	.	.	.	.	.	12
N#CC1(c2ccccc2)CCCN1C(=O)c1ccccc1Br (centres undefined)	10%	2%	-11%	10%[46.1 µM]	-8%	-8%	.	.
CCn1cc(C(=O)N2CCN(c3ccccc3F)CC2)c(=O)c2cc(S(=O)(=O)N(C)C3CCCCC3)ccc21	.	-13%	-11%	.	-12%	.	.	.
COc1ccc2oc(-c3ccc(NC(=O)c4ccc(N5CCOCC5)c([N+](=O)[O-])c4)cc3)nc2c1	13%	-6%	2.8µM*	-49%	-19%	-10%	0	12
Cc1ccc(NCc2cc3cc4c(cc3n(CC(=O)Nc3ccc(C)cc3)c2=O)OCCO4)cc1	.	14%	-3%	.	?	.	.	9
Fc1c(F)c(F)c(CSc2nc3ccccc3[nH]2)c(F)c1F	4%	8%	-5%	5%[46.1 µM]	2%	-13%	.	.
Cc1ccc(C2=NNC(=Nc3ccc(F)cc3)SC2)cc1	-11%	-21%	16µM*	-24%	?	.	3*	?
CCN(c1ccccc1)S(=O)(=O)c1nnc(NC(=O)C(C)(C)C)s1	.	?	?	.	2%	.	.	18
COc1cc(OC)c(C2=NOC(C(=O)N3CCN(C(=O)c4ccco4)CC3)C2)cc1Cl (centres undefined)	-12%	0%	?	-5%	-16%	.	.	.
COc1ccc(CNC(=O)Cn2nc(C)n3cccc3c2=O)cc1	.	?	17%	.	-15%	.	.	5
CC(/C=C1\SC(=S)N(NC(=O)c2cccc(O)c2)C1=O)=C\c1ccccc1	?	14µM*	7.1µM*	-32%	14µM*[quencher]	-15%	0	?
COc1ccc(NC(=O)Cn2cc(S(=O)(=O)N3CCN(c4ccccc4F)CC3)c3ccccc3c2=O)cc1Cl	.	13µM*	11%	.	-14%	.	.	7
COc1ccc(-c2[nH]ncc2-c2ccc3c(c2)OCCO3)c(O)c1	?	7%	-4%	-36%[46.1 µM]	-28%	-13%	.	.
NCCc1ccc(O)c(O)c1	4%	?	?	-8%[46.1 µM]	-28%	4%	.	15
Cc1ccc(C(=O)Nc2nc(=O)n(C(=O)C3CC3)s2)cc1	-1%	?	8.9µM*	?	-22%	-10%	?	49*
CC(C)c1ccc(NS(=O)(=O)c2ccc3[nH]cc(C(=O)NCCc4ccccc4)c(=O)c3c2)cc1	.	?	5%	.	-8%	.	.	8
COc1ccc(Nc2nc(-c3sc(NC(C)=O)nc3C)cs2)cc1	32µM*	4%	13µM*	-6%[46.1 µM]	?	?	3*	42*
